# Key:
# Histone H2B type 1-L = Histone H2B type 1-L (UniProt Q99880); experiment: cross-linking mass spectrometry
# DNA topoisomerase 1 = DNA topoisomerase 1 (UniProt P11387); experiment: cross-link between two proteins; cross-linking mass spectrometry
# [1] = target: Large ribosomal subunit protein eL36 (UniProt Q9Y3U8); experiment: as above
# [2] = target: Probable ATP-dependent RNA helicase DDX5 (UniProt P17844); experiment: as above
# [3] = target: Small ribosomal subunit protein uS17 (UniProt P62280); experiment: as above
# Histone H2B type 1-B = Histone H2B type 1-B (UniProt P33778); experiment: as above
# Histone H4 = Histone H4 (UniProt P62805); experiment: as above
# [4] = target: Large ribosomal subunit protein eL24 (UniProt P83731); experiment: as above
# [5] = target: Large ribosomal subunit protein uL18 (UniProt P46777); experiment: as above
# [6] = target: Large ribosomal subunit protein uL2 (UniProt P62917); experiment: as above
# [7] = target: Small ribosomal subunit protein uS12 (UniProt P62266); experiment: as above
# [8] = target: Peptidyl-prolyl cis-trans isomerase A-like 4A (UniProt Q9Y536); experiment: as above
# [9] = target: Small ribosomal subunit protein eS6 (UniProt P62753); experiment: as above
# [10] = target: Small ribosomal subunit protein uS9 (UniProt P62249); experiment: as above
# Sequence of DNA topoisomerase 1 (P11387 whole entry): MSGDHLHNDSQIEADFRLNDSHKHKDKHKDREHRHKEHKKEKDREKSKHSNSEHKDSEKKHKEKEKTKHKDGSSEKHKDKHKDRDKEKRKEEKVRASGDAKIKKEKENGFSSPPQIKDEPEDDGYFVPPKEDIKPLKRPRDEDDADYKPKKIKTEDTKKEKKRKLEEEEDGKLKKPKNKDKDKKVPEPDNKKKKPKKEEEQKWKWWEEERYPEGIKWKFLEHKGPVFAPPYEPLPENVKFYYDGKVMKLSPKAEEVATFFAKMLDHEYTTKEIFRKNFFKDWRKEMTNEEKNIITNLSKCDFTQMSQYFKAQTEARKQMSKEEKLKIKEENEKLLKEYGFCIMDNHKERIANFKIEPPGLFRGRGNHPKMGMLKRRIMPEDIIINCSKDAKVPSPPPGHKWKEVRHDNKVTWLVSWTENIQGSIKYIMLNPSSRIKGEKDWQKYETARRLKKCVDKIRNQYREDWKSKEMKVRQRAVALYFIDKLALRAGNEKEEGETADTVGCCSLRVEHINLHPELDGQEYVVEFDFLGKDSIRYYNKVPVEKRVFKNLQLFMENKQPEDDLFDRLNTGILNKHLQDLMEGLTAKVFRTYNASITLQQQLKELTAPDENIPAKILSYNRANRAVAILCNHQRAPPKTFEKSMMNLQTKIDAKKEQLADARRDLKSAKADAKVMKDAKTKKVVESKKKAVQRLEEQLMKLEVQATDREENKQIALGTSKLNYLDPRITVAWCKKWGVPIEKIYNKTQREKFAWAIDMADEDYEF
# Sequence of Probable ATP-dependent RNA helicase DDX5 (P17844 whole entry): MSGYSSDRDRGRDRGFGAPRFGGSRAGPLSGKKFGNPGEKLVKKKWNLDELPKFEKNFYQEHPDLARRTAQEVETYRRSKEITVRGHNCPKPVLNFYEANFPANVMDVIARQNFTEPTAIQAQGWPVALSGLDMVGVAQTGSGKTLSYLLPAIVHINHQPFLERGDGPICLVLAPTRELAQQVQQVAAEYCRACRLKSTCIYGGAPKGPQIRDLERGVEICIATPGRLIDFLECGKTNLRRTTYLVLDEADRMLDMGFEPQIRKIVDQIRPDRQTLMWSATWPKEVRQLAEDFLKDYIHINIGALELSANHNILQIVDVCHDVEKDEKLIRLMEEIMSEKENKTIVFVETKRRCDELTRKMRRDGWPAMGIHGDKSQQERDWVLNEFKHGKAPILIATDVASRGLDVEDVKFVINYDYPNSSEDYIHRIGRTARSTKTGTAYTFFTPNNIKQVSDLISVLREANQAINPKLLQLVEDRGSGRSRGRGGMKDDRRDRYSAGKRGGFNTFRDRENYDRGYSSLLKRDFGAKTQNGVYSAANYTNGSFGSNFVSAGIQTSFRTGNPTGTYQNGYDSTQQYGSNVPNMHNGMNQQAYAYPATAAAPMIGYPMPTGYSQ
# Sequence of Peptidyl-prolyl cis-trans isomerase A-like 4A (Q9Y536 whole entry): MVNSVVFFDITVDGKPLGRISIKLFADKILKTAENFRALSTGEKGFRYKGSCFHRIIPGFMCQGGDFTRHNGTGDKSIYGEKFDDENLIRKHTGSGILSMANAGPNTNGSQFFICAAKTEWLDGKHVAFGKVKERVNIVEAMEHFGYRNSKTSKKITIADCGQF
substance,measurement,setting,value
"Actin, cytoplasmic 1, P60709",listed as a hit,Histone H2B type 1-L,yes
"Histone H1.4, P10412",listed as a hit,DNA topoisomerase 1,yes
same,listed as a hit,[1],yes
same,listed as a hit,[2],yes
same,listed as a hit,[3],yes
"Large ribosomal subunit protein uL22, P18621",listed as a hit,Histone H2B type 1-B,yes
"Large ribosomal subunit protein eL33, P18077",listed as a hit,Histone H2B type 1-B,yes
"Small ribosomal subunit protein uS5, P15880",listed as a hit,Histone H4,yes
"Small ribosomal subunit protein eS1, P61247",listed as a hit,Histone H4,yes
"Histone H4, P62805",listed as a hit,[4],yes
"Histone H2B type 1-B, P33778",listed as a hit,[5],yes
same,listed as a hit,[6],yes
same,listed as a hit,[7],yes
"Histone H2B type 1-C/E/F/G/I, P62807",listed as a hit,[8],yes
"Large ribosomal subunit protein uL4, P36578",listed as a hit,[9],yes
"Large ribosomal subunit protein eL27, P61353",listed as a hit,[10],yes

# Source: PMC12701074
